Screening results from PubChem.
IDE exosite inh: displaces the probe from the exo-site of human IDE; 17,000 compounds, 6.3% hits; P14735; purified IDE, FL-6b probe fluorescence polarization; active compounds read low; z-score at 20 µM;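 active = z-score of -3 or lower, meaning strong loss of probe binding signal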;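 note: His-tagged human IDE residues 42-1019 made in E. coli with 30 nM FL-6b probe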
* = called active by the depositor. The sample as a whole holds a higher share of hits than the screen did.

Results for O=C(NC1CCCC1)N1CCCCN2[C@H](CO)[C@@H](c3ccc(/C=C/c4ccccc4)cc3)[C@H]2C1 ?
IDE exosite inh: -4.2*

What do the screens show for `CCCNC(=O)N1CC(=O)N2[C@@H](CO)[C@H](c3ccc(C#Cc4ccc(F)cc4)cc3)[C@@H]2C1`?
IDE exosite inh: 2.1

Results for CCC(=O)NC[C@@H]1[C@@H](c2ccc(C3=CCCC3)cc2)[C@@H](CO)N1C(C)=O ?
IDE exosite inh: 1.9

Results for CCCNC(=O)N1[C@H](CO)[C@H](c2ccccc2)[C@@H]1CNC(=O)C1CCCCC1 ?
IDE exosite inh: 2.3

Results for CC(C)CC#Cc1ccc([C@@H]2[C@H]3CN(C(=O)NC(C)C)CC(=O)N3[C@H]2CO)cc1 ?
IDE exosite inh: -0.33

How did CN(C)C(=O)C[C@@H]1C=C[C@H](NC(=O)c2ccc(F)cc2)[C@@H](CO)O1 do in these assays?
IDE exosite inh: -0.32

What do the screens show for `N#C[C@H]1[C@H](c2ccccc2-c2cccc(F)c2)[C@@H](CO)N1C(=O)C1CCCCC1`?
IDE exosite inh: 1.1

What do the screens show for `C[C@@H]1CN([C@@H](C)CO)C(=O)c2cc(N(C)C)ccc2O[C@@H]1CN(C)Cc1ccc(Oc2ccccc2)cc1`?
IDE exosite inh: -1.4

Results for COCC(=O)N1CCCCN2[C@H](CO)[C@@H](c3ccc(-c4ccccc4)cc3)[C@H]2C1 ?
IDE exosite inh: 0.76

What do the screens show for `C/C=C/c1ccc([C@@H]2[C@@H](CO)N3C(=O)CN(C(=O)c4cnccn4)C[C@H]23)cc1`?
IDE exosite inh: 1.5

How did CN1C(=O)c2cc(NC(=O)Cc3cccs3)ccc2OC[C@H]2O[C@@H](CC(=O)NCCCN3CCOCC3)CC[C@H]21 do in these assays?
IDE exosite inh: 0.06

How did Cc1cccc(-c2ccc([C@H]3[C@H]4CN(C(=O)Cc5ccccn5)CC(=O)N4[C@H]3CO)cc2)c1 do in these assays?
IDE exosite inh: -4.5*

Results for O=C(NC[C@H]1N[C@H](CO)[C@@H]1c1ccc(C2=CCCC2)cc1)C1CCCCC1 ?
IDE exosite inh: 0.34

What do the screens show for `Fc1ccc(F)c(CN2[C@@H]3CNC[C@H]2C3c2ccc(-c3ccncc3)cc2)c1` (stereo not given in full)?
IDE exosite inh: 0.17

What do the screens show for `COc1ccc(-c2ccc([C@H]3[C@H](C#N)N(C(=O)C4CC4)[C@H]3CO)cc2)cc1`?
IDE exosite inh: -0.56

How did O=C(c1ccc(F)cc1)N1CC(=O)N2[C@H](CO)[C@H](c3ccc(C#CCC4CCCC4)cc3)[C@@H]2C1 do in these assays?
IDE exosite inh: -0.91

What do the screens show for `C/C=C/c1ccc([C@H]2[C@@H](CO)N(c3nc(C)c(C)s3)[C@@H]2CNCC(C)C)cc1`?
IDE exosite inh: -0.97

Results for CCC(=O)N1CC(=O)N2[C@H](C1)[C@@H](c1ccc(C#Cc3cccc(OC)c3)cc1)[C@@H]2CO ?
IDE exosite inh: -6.5*

What do the screens show for `COCC(=O)NC[C@H]1[C@@H](c2ccccc2)[C@@H](CO)N1C(C)=O`?
IDE exosite inh: 5.1

Results for CCN(C[C@@H]1[C@@H](c2ccccc2)[C@H](CO)N1C(C)=O)C(=O)c1cccc(F)c1 ?
IDE exosite inh: 1.4

How did O=C(Cc1ccccn1)N1CC(=O)N2[C@H](CO)[C@@H](c3ccc(C#CC4CCCCC4)cc3)[C@H]2C1 do in these assays?
IDE exosite inh: -0.35

Results for C/C=C/c1ccc([C@@H]2[C@H](C#N)N(C(=O)NC3CCCCC3)[C@H]2CO)cc1 ?
IDE exosite inh: 0.6

How did COc1ccc2c3c(n(C)c2c1)[C@H](CO)N(Cc1cccc(Cl)c1)CC31CCN(C(=O)C2CC2)CC1 do in these assays?
IDE exosite inh: -1.6

What do the screens show for `COc1cccc(-c2ccc([C@H]3[C@H]4CN(CC5CC5)CCCCN4[C@H]3CO)cc2)c1`?
IDE exosite inh: -4.1*

What do the screens show for `COc1ccccc1-c1ccc([C@@H]2[C@@H](C#N)N(C(=O)NC(C)C)[C@@H]2CO)cc1`?
IDE exosite inh: -13*

What do the screens show for `COc1cccc(CN2CC3(CCN(S(C)(=O)=O)CC3)c3c(n(C)c4cc(OC)ccc34)[C@@H]2CO)c1`?
IDE exosite inh: -2.5

Results for CC(=O)N1CCCCN2[C@@H](CO)[C@H](c3ccc(C#Cc4ccccc4F)cc3)[C@@H]2C1 ?
IDE exosite inh: -0.29

How did C[C@@H]1CN([C@@H](C)CO)C(=O)c2cc(NS(C)(=O)=O)ccc2O[C@@H](C)CCCCO[C@@H]1CN(C)C(=O)Cc1ccccc1 do in these assays?
IDE exosite inh: 1.6

What do the screens show for `COc1cccc(NC(=O)N2CC(=O)N3[C@H](CO)[C@@H](c4ccc(Br)cc4)[C@@H]3C2)c1`?
IDE exosite inh: 0.75

Results for CCC(=O)N1[C@H](CO)[C@@H](c2ccc(-c3cccc(F)c3)cc2)[C@H]1CNC(C)=O ?
IDE exosite inh: 4.8

Results for Cc1cccc(S(=O)(=O)N2CCCCN3[C@@H](CO)[C@H](c4ccc(C#CC(C)C)cc4)[C@@H]3C2)c1 ?
IDE exosite inh: 4.3
